Source: PubChem BioAssay (NCATS)
Structures can show the parent of a compound that is named as a salt. Records with an inconclusive call do not appear. Where a call stands in place of a potency, no number is given. Active and inactive are the calls of the source. Unless noted, the call rests on the fitted dose curve; in most records, active means well fitted curve in the direction sought with a large enough effect; inconclusive means small, poorly fitted or top-dose-only effect, or another doubt; inactive means no such curve, though single readings can be large; an effect the other way counts as inactive or inconclusive. Peptide text beside a SMILES is read from it. * marks the point of attachment. Tfa = O=C(C(F)(F)F)*

Tests used:
[1] = molecular target: Cytochrome P450 3A4 (Homo sapiens) (UniProt P08684); experiment: qHTS Assay for Inhibitors and Substrates of Cytochrome P450 3A4 (AID 884); further: nearly all actives have a fitted effect of over 50% in size; further: potency means the concentration at half of the fitted maximal effect
Outline: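 Luminescent readout of luciferin produced by CYP3A4 (20 nM) dealkylation of Luciferin-PPXE, 25 uM (its KM). NADPH-driven reaction ran 60 min at RT after 10 min compound preincubation; data scaled to 57 uM ketoconazole as 100% inhibition.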

[2] = Confirmation and Secondary Assay for Modulators of Hemoglobin Beta Chain Splicing at IVS2 654 locus (AID 910);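 further: HeLa cells stably carrying EGFP split by mutant beta-globin IVS2-654 intron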
Outline: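 HeLa cells stably expressing EGFP interrupted by β-globin IVS2-654 intron, seeded overnight in Opti-MEM/2% FCS, then treated 2 days at 37 °C. Restored splicing read as total peak GFP intensity per well by laser scanning cytometry (488 nm excitation, 500–520 nm emission); 500 nM antisense PNA as control.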

[3] = Confirmation and Secondary Assay for Modulators of Hemoglobin Beta Chain Splicing at IVS2 705 locus (AID 930);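 further: HeLa cells stably expressing the EGFP-705 splicing reporter; GFP fluorescence per well restored by corrected splicing of the IVS2-705 intron in EGFP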
Outline: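 Assay measures total GFP intensity per well in HeLa EGFP-705 cells after 2 days with compound; mis-splicing normally truncates EGFP, so fluorescence indicates corrected splicing.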

[4] = qHTS Assay for Lipid Storage Modulators (AID 1519; calls by dose curve); conditions: Drosophila S3 cells, BODIPY lipid droplet/cell ratio, laser cytometry, cells loaded with oleic acid; for activity change, negative = inhibition: at 57.5 µM (top of the series)
Outline: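 Cells seeded at 5,000 per well were treated with compounds over a concentration series and loaded with oleic acid (400 uM, as added). Lipid droplet fluorescence (488 nm excitation, 500-530 nm channel) was read by laser-scanning cytometry and normalized to 20 uM Triacsin C.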

[5] = molecular target: Ubiquitin carboxyl-terminal hydrolase 1 (Homo sapiens) (UniProt O94782); experiment: Inhibitors of USP1/UAF1: Pilot qHTS (AID 504865);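 further: rhodamine fluorescence freed from ubiquitin-rhodamine substrate followed over time; top concentration of the series differs between compounds; nearly all actives have a fitted effect of over 35% in size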
Outline: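 1nM USP1/UAF1 + cpd, 15 min RT; start w/ Ub-Rho 150nM final; kinetic FL 480/540 nm, 6 reads q60 s. Buffer 50mM HEPES pH 7.8, 0.5mM EDTA, 1mM TCEP, 0.01% Tween-20, 0.1 mg/ml BSA.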

[6] = molecular target: Cytochrome P450 3A4 (Homo sapiens) (UniProt P08684); experiment: qHTS Assay for Activators of Cytochrome P450 3A4 (AID 885); further: nearly all actives have a fitted effect of over 65% in size; further: potency means the concentration at half of the fitted maximal effect
Outline: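 Luminescent readout of luciferin formed from 25 uM Luciferin-PPXE (KM level) by 20 nM CYP3A4 in 200 mM KPO4, with 60 min NADPH-driven reaction at room temperature after 10 min compound exposure. Ketoconazole (57 uM) defined 100% inhibition.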

[7] = measured here: cell count channel max response
[8] = measured here: lipid channel max response

Chain of Ubiquitin carboxyl-terminal hydrolase 1 (Homo sapiens) (O94782 whole entry, looked up): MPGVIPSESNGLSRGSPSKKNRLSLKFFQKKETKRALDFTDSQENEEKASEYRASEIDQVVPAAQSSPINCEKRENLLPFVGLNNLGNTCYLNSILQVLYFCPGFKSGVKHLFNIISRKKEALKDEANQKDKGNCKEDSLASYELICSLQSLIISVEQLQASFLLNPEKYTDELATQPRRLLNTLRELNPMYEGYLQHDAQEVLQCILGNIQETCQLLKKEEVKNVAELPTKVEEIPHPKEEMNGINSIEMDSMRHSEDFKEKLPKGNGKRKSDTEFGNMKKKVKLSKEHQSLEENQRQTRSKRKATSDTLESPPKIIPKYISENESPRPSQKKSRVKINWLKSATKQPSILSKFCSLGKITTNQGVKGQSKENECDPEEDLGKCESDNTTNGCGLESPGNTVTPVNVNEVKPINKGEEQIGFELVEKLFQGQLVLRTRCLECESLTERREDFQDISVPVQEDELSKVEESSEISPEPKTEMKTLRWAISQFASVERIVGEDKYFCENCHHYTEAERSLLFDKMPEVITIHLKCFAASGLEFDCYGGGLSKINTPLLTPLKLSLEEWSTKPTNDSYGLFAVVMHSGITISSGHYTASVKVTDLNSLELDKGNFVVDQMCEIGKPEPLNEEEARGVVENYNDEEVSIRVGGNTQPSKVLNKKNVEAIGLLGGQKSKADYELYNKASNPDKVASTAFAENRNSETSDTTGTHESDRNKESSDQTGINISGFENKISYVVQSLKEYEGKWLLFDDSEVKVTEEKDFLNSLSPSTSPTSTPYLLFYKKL
Chain of Cytochrome P450 3A4 (Homo sapiens) (P08684 whole entry, looked up): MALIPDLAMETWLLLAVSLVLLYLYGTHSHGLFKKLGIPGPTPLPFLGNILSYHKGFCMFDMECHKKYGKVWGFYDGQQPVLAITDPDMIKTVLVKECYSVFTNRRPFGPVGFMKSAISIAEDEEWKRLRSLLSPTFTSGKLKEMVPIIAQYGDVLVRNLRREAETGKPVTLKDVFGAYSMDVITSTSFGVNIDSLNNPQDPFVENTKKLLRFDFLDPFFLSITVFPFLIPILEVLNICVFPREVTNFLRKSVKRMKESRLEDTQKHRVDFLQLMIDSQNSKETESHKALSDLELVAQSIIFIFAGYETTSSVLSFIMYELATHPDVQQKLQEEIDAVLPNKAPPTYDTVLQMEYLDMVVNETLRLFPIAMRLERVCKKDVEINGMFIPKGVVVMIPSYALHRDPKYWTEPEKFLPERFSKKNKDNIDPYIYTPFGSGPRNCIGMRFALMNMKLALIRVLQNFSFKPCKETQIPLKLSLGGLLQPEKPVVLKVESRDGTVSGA

Compound | Potency [1] | Potency [2] | Potency [3] | activity change, negative = inhibition [4] | max response [4, 7] | max response [4, 8] | Potency [5] | Potency [6]
CCCCCC(CC(=O)O)C(=O)O (stereo not drawn) | inactive | inactive | inactive | 12.5% (inactive) | 21.4% | 35.2% | inactive | –
CC1(C)CC2/C(CO)=C/C=C/[C@](C)(O)CC[C@]21O (stereo partly drawn) | 15.8 µM (active) | inactive | inactive | 4.24% (inactive) | 22.8% | 29.9% | inactive | inactive
NCCC(=O)N[C@H](Cc1cnc[nH]1)C(=O)O | inactive | inactive | inactive | 4.17% (inactive) | 11.4% | 10.9% | inactive | –
CC(=O)OC1CC(OC(C)=O)[C@]2(C)C(CC(OC(C)=O)[C@]3(C)C2CC[C@@]2(C)C(c4ccoc4)OC(=O)C4O[C@]432)C1(C)C (stereo partly drawn) | 1.26 µM (active) | inactive | inactive | 0.867% (inactive) | -4.64% | -0.493% | inactive | inactive
CC(=O)OCC(=O)C1CCC2C3CCC4=CC(=O)CC[C@@]4(C)C3CC[C@]12C (stereo partly drawn) | inactive | inactive | inactive | 5.85% (inactive) | 5.1% | 13.2% | inactive | 3.16 µM (active)
O=C(NCO)c1cccnc1 | inactive | inactive | inactive | 5.95% (inactive) | 14.8% | 25.7% | inactive | –
CC(=O)NC(CC(=O)O)C(=O)O (stereo not drawn) | inactive | inactive | inactive | 2.97% (inactive) | 13.4% | 18% | inactive | –
Nc1nc2[nH]c(=O)[nH]c2c(=O)[nH]1 | inactive | inactive | inactive | -0.21% (inactive) | 10.7% | 11.7% | inactive | –
CS(=O)(=O)CCCCN=C=S | inactive | inactive | inactive | -15.3% (inactive) | -1.15% | -18% | inactive | –
Nc1nc2[nH]c(=O)c(=O)[nH]c2c(=O)[nH]1 | inactive | inactive | inactive | 4.12% (inactive) | 1.82% | 6.32% | inactive | –
COc1c2ccccc2nc2occc12 | inactive | inactive | inactive | 9.64% (inactive) | 24.3% | 38.1% | inactive | –
COc1cc(O)c(C(=O)O)c(O)c1 | inactive | inactive | inactive | 4.12% (inactive) | 1.93% | 6.74% | inactive | –
CC(=O)OC1CCC2(O)CC1(C)CCC1C2CC1(C)C (stereo not drawn) | inactive | inactive | inactive | 0.291% (inactive) | 16.4% | 18.1% | inactive | –
Nc1ncnc2c1[nH]c(=O)n2C1OC(CO)C(O)C1O (stereo not drawn) | inactive | inactive | inactive | -0.198% (inactive) | 11.6% | 24.7% | inactive | –
COC(=O)C1=CO[C@@H](O[C@H]2OC(CO)C(O)C(O)C2O)C2C1CC(O)C2C (stereo partly drawn) | inactive | inactive | inactive | 6.73% (inactive) | 11.3% | 19.4% | inactive | –
COc1ccc(C2CC(=O)c3c(O)cc(O[C@H]4OC(COC5OC(C)C(O)C(O)[C@@H]5O)C(O)C(O)C4O)cc3O2)cc1O (stereo partly drawn) | inactive | inactive | inactive | -1.5% (inactive) | 1.58% | -1.01% | inactive | –
Nc1nc2c(nc(Br)n2C2OC(CO)C(O)C2O)c(=O)[nH]1 (stereo not drawn) | inactive | inactive | inactive | 2.67% (inactive) | 15.6% | 18.1% | inactive | –
CCN1CCN(C(=O)NC(C(=O)NC2C(=O)N3C2SC(C)(C)C3C(=O)O)c2ccccc2)C(=O)C1=O (stereo not drawn) | inactive | inactive | inactive | 7.43% (inactive) | -3.83% | 0.752% | inactive | –
CC1CCC(C(C)(C)O)CC2=C1CCC2C (stereo not drawn) | inactive | inactive | inactive | 7.53% (inactive) | 9.89% | 15.9% | inactive | –
NC(=O)NCC(N)C(=O)O (stereo not drawn) | inactive | inactive | inactive | 2.49% (inactive) | 3.72% | 6.05% | inactive | –
COC1[C@H](OC(N)=O)C(O)[C@H](Oc2ccc3c(O)c(NC(=O)c4ccc(O)c(CC=C(C)C)c4)c(=O)oc3c2C)OC1(C)C (stereo partly drawn) | inactive | inactive | inactive | 8.38% (inactive) | 13.2% | 25.2% | inactive | –
CC1(C)CC[C@]2(C)CC[C@@]3(C)C(=CCC4[C@@]5(C)CCC(O)C(C)(C)C5CC[C@@]43C)C2C1 (stereo partly drawn) | inactive | inactive | inactive | 3.54% (inactive) | 18% | 24.3% | inactive | –
CC(C)CCCC(C)C1CCC2C3CC(=O)[C@H]4CC(O)CC[C@]4(C)C3CC[C@@]12C (stereo partly drawn) | inactive | inactive | inactive | -8.35% (inactive) | -5.43% | -14% | inactive | –
Cn1nnnc1SCC1=C(C(=O)O)N2C(=O)C(NC(=O)C(OC=O)c3ccccc3)C2SC1 (stereo not drawn) | inactive | inactive | inactive | 4.18% (inactive) | 15% | 24.5% | inactive | –
O=C(O)C1CC(C2CCCCN2)CN2CCCCC12 (stereo not drawn) | inactive | inactive | inactive | 2.57% (inactive) | -1.28% | 1.78% | inactive | –

Compound | Potency [1] | Potency [2] | Potency [3] | activity change, negative = inhibition [4] | max response [4, 7] | max response [4, 8] | Potency [5] | Potency [6]
C=CCSCC=C | inactive | inactive | inactive | 6.16% (inactive) | -10.4% | -1.96% | inactive | –
CCC(CCC(C)C1CCC2C3CC=C4CC(OC(C)=O)CC[C@@]4(C)C3CC[C@@]12C)C(C)C (stereo partly drawn) | inactive | inactive | inactive | 5.75% (inactive) | 28.8% | 28.4% | inactive | –
C=CCSCC(N)C(=O)O (stereo not drawn) | inactive | inactive | inactive | 7.56% (inactive) | 17.4% | 25.7% | inactive | –
COc1ccc(-c2cc(=O)c3c(O)cc(O[C@@H]4OC(COC5OC(C)C(O)C(O)[C@@H]5O)C(O)C(O)C4O)cc3o2)cc1 (stereo partly drawn) | inactive | inactive | inactive | 5.1% (inactive) | -4.97% | 1.77% | inactive | –
CC(=O)Oc1ccc2c(c1)CCC1C2CC[C@@]2(C)C1CC(OC(C)=O)C2OC(C)=O (stereo partly drawn) | inactive | inactive | inactive | 5.31% (inactive) | 10.1% | 17.4% | inactive | –
O=C(/C=C/C(=O)Oc1ccccc1C(=O)O)Oc1ccccc1C(=O)O | inactive | inactive | inactive | 7.98% (inactive) | 4.07% | 13.2% | inactive | –
CC1=C2C(O)C(=O)OC3CC4C(C)(C)C(=O)C=C[C@]4(C)C(CC1)[C@@]23C (stereo partly drawn) | inactive | inactive | inactive | 3.51% (inactive) | 17.8% | 24.5% | inactive | –
C[C@]12CCC3c4ccc(O)cc4CCC3C1CC(O)C2O (stereo partly drawn) | inactive | inactive | inactive | -4.9% (inactive) | 6.91% | 3.96% | inactive | –
CCOC(=O)CCCCCCCCCCCCC1C=CCC1 (stereo not drawn) | inactive | inactive | inactive | 1.66% (inactive) | 9.42% | 10.7% | inactive | –
CC(C)CC(N)C(=O)NC(C)C(=O)O (stereo not drawn) | inactive | inactive | inactive | 3.3% (inactive) | 18.5% | 21.6% | inactive | –
CCC(CO)NCCNC(CC)CO (stereo not drawn) | inactive | inactive | inactive | -3.77% (inactive) | 8.09% | 6.63% | inactive | –
COC1C(O)C(CO)OC1n1c(Br)nc2c(=O)[nH]c(N)nc21 (stereo not drawn) | inactive | inactive | inactive | 1.73% (inactive) | 0.309% | 3.63% | inactive | –
Cc1c(O)cc(O)c2c(=O)c(-c3ccc(O)cc3)coc12 | inactive | inactive | inactive | 8.55% (inactive) | 16.6% | 28% | inactive | –
COc1cc(-c2coc3cc(O[C@H]4OC(CO)C(O)C(O)C4O)c(OC)c(O)c3c2=O)cc(O)c1OC (stereo partly drawn) | inactive | inactive | inactive | 7.43% (inactive) | 6.4% | 13.8% | inactive | –
OC1C2COC(O2)[C@H](O)C1O (stereo partly drawn) | inactive | inactive | inactive | 7.67% (inactive) | 12.6% | 22.2% | inactive | –
COC(=O)C(C)c1ccc(C(=O)c2cccs2)cc1 (stereo not drawn) | inactive | inactive | inactive | 9.81% (inactive) | -1.55% | 12.4% | inactive | –
COc1ccc(-c2cc(=O)c3c(O)c(OC)c(OC)c(OC)c3o2)cc1 | inactive | inactive | inactive | 5.49% (inactive) | 14.3% | 20.3% | inactive | –
CC(C)=CCc1c(O)cc(C)oc1=O | inactive | inactive | inactive | 0.619% (inactive) | 9.29% | 11.1% | inactive | –
CC(=O)OC1CC[C@@]2(C)C(CC[C@@]3(C)C2CC=C2C4CC(C)(C)CC[C@]4(C)CC[C@@]23C)C1(C)C (stereo partly drawn) | inactive | inactive | inactive | 4.64% (inactive) | 6.83% | 14% | inactive | –
C=C(C)C1CC[C@]2(CO)CC[C@@]3(C)[C@H](CCC4[C@@]5(C)CCC(O)C(C)(C)C5CC[C@@]43C)C12 (stereo partly drawn) | inactive | inactive | inactive | -2.93% (inactive) | -9.58% | -12.7% | inactive | –
C[C@@H]1OC(OC2CC[C@@]3(C)C(CC[C@@]4(C)C3CC=C3C5CC(C)(C)CC[C@]5(C(=O)OC5OCC(O)[C@@H](O)[C@@H]5OC5O[C@@H](C)[C@H](O[C@H]6OC(CO)C(O)C(O)C6O)C(O)C5O)C(O)C[C@@]34C)C2(C)C)C(O)C(O)[C@H]1OC1OCC(O)C(O)[C@H]1O (stereo partly drawn) | inactive | inactive | inactive | 1.15% (inactive) | -28.2% | -26.8% | inactive | –
CC(=O)OCCC(C)CCC=C(C)C (stereo not drawn) | inactive | inactive | inactive | 5.97% (inactive) | 4.67% | 12.4% | inactive | –
CC(C)C(NC(=O)C(Cc1ccc(O)cc1)NC(=O)C(NC(=O)C(F)(F)F)C(C)C)C(=O)O (stereo not drawn) (Tfa-Val-Tyr-Val-OH; configuration not given here) | inactive | inactive | inactive | 4.31% (inactive) | 0.432% | 4.35% | inactive | –
O=c1ccn(C2OC(COP(=O)(O)OP(=O)(O)OP(=O)(O)O)C(O)C2O)c(=O)[nH]1 (stereo not drawn) | inactive | inactive | inactive | 6.49% (inactive) | 21.5% | 29.6% | inactive | –
COc1cc(/C=C/C(=O)O)cc(OC)c1OC | inactive | inactive | inactive | 3.87% (inactive) | 9.64% | 14.9% | inactive | –
